One assay relates to PPARa:RXRa (NR concentration 270 nM, RXRa partner concentration 90 nM). Nature of the assay: PBM binding z-score (relative to random genomic background probes); higher = stronger binding; sequences stand for … in GC…GCGATTGACAGCGTAGAATGAAGG
The essentials:
(§1)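 Antibodies against each partner of ligand-free nuclear receptor dimers (one per run) detected binding on custom Agilent 4×180K protein-binding microarrays after 1 h incubation. The double-stranded probes had 34-nt variable regions carrying direct-repeat seeds, single-nucleotide variants, half-site ablations and random human genomic background sequences. Binding z-scores, from regression-normalized fluorescence, use the random background probes as reference.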
In turn, CTACCAAGGTGGACAAGGTCGTTGATTACTATTC returned a PBM binding z-score of 0.861.

Regarding AGAGTGAGGTTAAGATCAGGGAAACAGAATACAT, the PBM binding z-score was found to be 3.15.

Regarding CCAGACAGGTGAAAGGGAACTCAGTCTGGTACGC, the PBM binding z-score came out at 1.63.

The sequence CGAACTAGGTCATGGACAGTGAATCTCCGCACGC registered a PBM binding z-score of 4.61.

The sequence CGACCTAGGTCATCCAGGACAGTGAATACATTGA displayed a PBM binding z-score of 4.33.

TAGCCTAGGTCATGCGGGCCACTATAGTGTCGGC showed a PBM binding z-score of 3.55.

Consider ACTAGCAGGCCCAGTTTGGGTCACTCAAACAAAG, for which the PBM binding z-score was 0.93.

Take TAGCCTAGGTCATTCAGGTGCCAGTATAGAAAGC: the PBM binding z-score came to 3.55.

As for ATCCCTAGGTAAAGATAGTTCAGTGAATGCAAAT, the PBM binding z-score came to 0.459.

As to CAAACTAGGGCACCGGAAGGTCAAAGTCCGCATG, the PBM binding z-score was found to be 4.89.

Consider CCCCGGAGGACAACAGGAGGTCAGAGCTGCCAGA, for which the PBM binding z-score worked out at 2.24.

CAAACTAGGTCAAGAGGGCAAAGTCCGCTTCCCG displayed a PBM binding z-score of 5.21.

With ATCCAAAGGTCGACGAGGTGAGTATACACCGTTT, the PBM binding z-score stood at 4.5.

The sequence TATACAGGGTCAAACGCCAGAGTACGAATGTCGA had a PBM binding z-score of 6.3.

Consider ACTAGCAGGCCAAGTCTGGGTCACTCAAACAAAG, for which the PBM binding z-score turned out to be 2.38.

In turn, GCAGACAGGTGAAACGCAGGTGACTCAGGGTGGC yielded a PBM binding z-score of 1.18.

ATCTGTAGGTAACCAAGTTCAGTGAATGCCGAAC showed a PBM binding z-score of 1.05.

CTTACTGGGCCATTCAGAGGTCATTGATCATATG had a PBM binding z-score of 4.48.

ATACCAAGGTGATCGTGAGGTCGTTCATACTAAC: the PBM binding z-score is 1.53.

Take TAGCCTAGGTCATTCAGTGGCCAGTATAGAAAGC: the PBM binding z-score stood at 3.44.

Consider AGTCAAAGTTCCCTAGGTAACGTAAGATTCAGCT, for which the PBM binding z-score is -0.259.

Sequence TCTTGTAGATCAAGCAGGTGAAGAAAGCCTGAGT yielded a PBM binding z-score of 0.527.

The sequence CCTAGTTGGTCAAAGTCACACACGCTATAGGTAC had a PBM binding z-score of 0.517.

For CCTAGTTGGTCGAGGTCACACACGCTATAGGTAC, the PBM binding z-score stood at 4.31.

Sequence GATACAGGGTCAAGGCCAGAGTTCGCGTATTGAT yielded a PBM binding z-score of 5.66.

On to CCAACTAGGTCAAGGACAGTGAATCTCCGCACGC, for which the PBM binding z-score is 3.96.

As for TCTTGTAGATCAGCATGTTAAGAAAGCTGGCCAA, the PBM binding z-score amounted to 0.231.

As to ACTTACGGGTCAACGAGGTTATAGCGCGCGTATA, the PBM binding z-score was 5.73.

CGTCCAAGGTCAAAGATCAGTGAAGAGATGACGG: the PBM binding z-score came to 5.75.

As for CCTTACGGGTCGAGGTTATAGCACGGGTGGTACG, the PBM binding z-score turned out to be 2.42.

In turn, GCTGACAGGTGAAACGCAGGTAACTCAGGGTGGC showed a PBM binding z-score of 0.868.

CCTACTGGTCCACGAAAGGTCATTGATTCAGTGA displayed a PBM binding z-score of 4.38.

Turning to CCAACTGGGGCAAGGTTACCATAACGCACAGCCA, the PBM binding z-score is 2.49.

GCTGCTAGGTCAGGTTGGTCACCTAACGGGTACG: the PBM binding z-score stood at 1.56.

Turning to CCGACTGGGGCAAAGGGTACCATACTCAGTACGA, the PBM binding z-score was 3.81.

With ATCTCTAGGTAAGACTAAGTTCAGTGAAGAACGC, the PBM binding z-score was determined as 0.936.

For the sequence TCTATTAGTTTATTAGGGCAACCGAAACAGCGGA, the PBM binding z-score was 2.4.

As for CCTTACGGGCCACTCCAGGTTATAGCATCGGAGT, the PBM binding z-score is -0.00696.

The sequence TCTTGTAGATCAAGCACGTTAAGAAAGCCTGAGT registered a PBM binding z-score of 0.484.

For the next assay, the system named is PPARg:RXRa (NR concentration 180 nM, RXRa partner concentration 90 nM). The description is as above. A digest of the protocol:
as §1
CTACCAAGGTGGACAAGGTCGTTGATTACTATTC returned a PBM binding z-score of 0.061.

AGAGTGAGGTTAAGATCAGGGAAACAGAATACAT showed a PBM binding z-score of 1.43.

CCAGACAGGTGAAAGGGAACTCAGTCTGGTACGC came in with a PBM binding z-score of 2.51.

CGAACTAGGTCATGGACAGTGAATCTCCGCACGC: the PBM binding z-score amounted to 7.41.

With CGACCTAGGTCATCCAGGACAGTGAATACATTGA, the PBM binding z-score was 3.93.

In turn, TAGCCTAGGTCATGCGGGCCACTATAGTGTCGGC gave a PBM binding z-score of 2.41.

ACTAGCAGGCCCAGTTTGGGTCACTCAAACAAAG: the PBM binding z-score was -0.337.

On to TAGCCTAGGTCATTCAGGTGCCAGTATAGAAAGC, for which the PBM binding z-score came out at 1.87.

ATCCCTAGGTAAAGATAGTTCAGTGAATGCAAAT had a PBM binding z-score of 0.486.

Consider CAAACTAGGGCACCGGAAGGTCAAAGTCCGCATG, for which the PBM binding z-score turned out to be 6.22.

CCCCGGAGGACAACAGGAGGTCAGAGCTGCCAGA: the PBM binding z-score stood at 0.602.

As for CAAACTAGGTCAAGAGGGCAAAGTCCGCTTCCCG, the PBM binding z-score came to 8.68.

Turning to ATCCAAAGGTCGACGAGGTGAGTATACACCGTTT, the PBM binding z-score came to 4.29.

TATACAGGGTCAAACGCCAGAGTACGAATGTCGA: the PBM binding z-score was found to be 7.33.

Consider ACTAGCAGGCCAAGTCTGGGTCACTCAAACAAAG, for which the PBM binding z-score was 0.901.

The sequence GCAGACAGGTGAAACGCAGGTGACTCAGGGTGGC displayed a PBM binding z-score of 0.635.

As to ATCTGTAGGTAACCAAGTTCAGTGAATGCCGAAC, the PBM binding z-score worked out at 0.635.

Take CTTACTGGGCCATTCAGAGGTCATTGATCATATG: the PBM binding z-score was 4.03.

ATACCAAGGTGATCGTGAGGTCGTTCATACTAAC had a PBM binding z-score of 0.472.

In the case of TAGCCTAGGTCATTCAGTGGCCAGTATAGAAAGC, the PBM binding z-score was 1.95.

Consider AGTCAAAGTTCCCTAGGTAACGTAAGATTCAGCT, for which the PBM binding z-score came out at 0.281.

In turn, TCTTGTAGATCAAGCAGGTGAAGAAAGCCTGAGT had a PBM binding z-score of -0.404.

With CCTAGTTGGTCAAAGTCACACACGCTATAGGTAC, the PBM binding z-score worked out at 1.35.

Regarding CCTAGTTGGTCGAGGTCACACACGCTATAGGTAC, the PBM binding z-score came to 2.86.

As to GATACAGGGTCAAGGCCAGAGTTCGCGTATTGAT, the PBM binding z-score came to 5.99.

Take CCAACTAGGTCAAGGACAGTGAATCTCCGCACGC: the PBM binding z-score was found to be 6.59.

With TCTTGTAGATCAGCATGTTAAGAAAGCTGGCCAA, the PBM binding z-score was -0.371.

On to ACTTACGGGTCAACGAGGTTATAGCGCGCGTATA, for which the PBM binding z-score amounted to 5.68.

CGTCCAAGGTCAAAGATCAGTGAAGAGATGACGG gave a PBM binding z-score of 6.08.

For the sequence CCTTACGGGTCGAGGTTATAGCACGGGTGGTACG, the PBM binding z-score stood at 0.822.

GCTGACAGGTGAAACGCAGGTAACTCAGGGTGGC had a PBM binding z-score of 0.373.

For CCTACTGGTCCACGAAAGGTCATTGATTCAGTGA, the PBM binding z-score is 1.3.

Regarding CCAACTGGGGCAAGGTTACCATAACGCACAGCCA, the PBM binding z-score was 4.28.

Sequence GCTGCTAGGTCAGGTTGGTCACCTAACGGGTACG had a PBM binding z-score of 0.627.

CCGACTGGGGCAAAGGGTACCATACTCAGTACGA registered a PBM binding z-score of 8.34.

In turn, ATCTCTAGGTAAGACTAAGTTCAGTGAAGAACGC yielded a PBM binding z-score of 0.481.

On to TCTATTAGTTTATTAGGGCAACCGAAACAGCGGA, for which the PBM binding z-score came to 1.56.

The sequence CCTTACGGGCCACTCCAGGTTATAGCATCGGAGT came in with a PBM binding z-score of 0.417.

TCTTGTAGATCAAGCACGTTAAGAAAGCCTGAGT displayed a PBM binding z-score of -0.254.

Source of the values: the supplement of paper PMC6555819.
